The supplement of paper PMC12067926
Unmarked numbers belong to inactive results.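 Rule for the calls: active = growth AUC significantly below the DMSO wells by Dunnett test; inactive = the rest.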

Key:
Assay in all cases: relative growth (AUC of 72 h growth curve relative to DMSO control, dAUC) (ratio); higher = more growth (less inhibition), active = hit call of the paper
Conditions in all cases: 20 µM
[1] = system: Prolinoborus 1 (Prolinoborus fasciculus)
Procedure, shortened: (§1)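 Relative growth (dAUC) is the spline-integrated area under the growth curve divided by the mean of the DMSO-only control wells. Cultures were isolates from Icelandic stream sediments and Silwood Park soil, plus whole sediment communities, grown to carrying capacity in Luria–Bertani medium and diluted 1:100 into 96-well plates containing each chemical at 20 µM (1% DMSO). A600 was read hourly for 72 h on a plate reader, with brief shaking before each read, and values were averaged over three biological replicates.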

[2] = system: Pseudomonas 1 (Pseudomonas baetica)
Procedure, shortened: as §1

[3] = system: Pseudomonas 2 (Pseudomonas vancouverensis)
Procedure, shortened: as §1

[4] = system: Pseudomonas 3 (Pseudomonas mandelii)
Procedure, shortened: as §1

[5] = system: Pseudomonas 4 (Pseudomonas peli)
Procedure, shortened: as §1

[6] = system: Pseudomonas 5 (Pseudomonas baetica)
Procedure, shortened: as §1

[7] = system: Pseudomonas 6 (Pseudomonas sp.)
Procedure, shortened: as §1

[8] = system: Rhizobium 1 (Rhizobium herbae)
Procedure, shortened: as §1

[9] = system: Serratia 1 (Serratia sp. 2015-2462-01)
Procedure, shortened: as §1

[10] = system: Sphingomonas 2 (Sphingomonas sp.)
Procedure, shortened: as §1

SMILES	relative growth [1]	relative growth [2]	relative growth [3]	relative growth [4]	relative growth [5]	relative growth [6]	relative growth [7]	relative growth [8]	relative growth [9]	relative growth [10]
CCCCc1c(C)nc(NCC)nc1OS(=O)(=O)N(C)C	1.04	1.06	0.978	1.02	0.97	0.981	1	1.05	0.96	0.969
CO/N=C(/C(=O)OC)c1ccccc1CO/N=C(\C)c1cccc(C(F)(F)F)c1	0.953	1.13	1	1.04	0.949	0.978	1.03	0.921	0.952	1.1
CCOc1cc(Oc2ccc(C(F)(F)F)cc2Cl)ccc1[N+](=O)[O-]	0.938	1.08	0.992	1.05	0.939	1.01	1.12	0.994	0.952	1.2
Nc1c(Cl)c(F)nc(OCC(=O)O)c1Cl	1	0.977	1	0.978	1.04	0.947	0.889	0.958	0.996	1.11
CCN(CC)c1nc(C)cc(OP(=S)(OC)OC)n1	1.01	1	1	1	0.979	0.988	1.03	1.05	0.994	0.839
Oc1ccccc1-c1ccccc1	0.977	1.03	0.98	1.01	0.935	1.05	1.14	0.989	0.959	0.969
CCc1nn(C)c(C(=O)NCc2ccc(Oc3ccc(C)cc3)cc2)c1Cl	0.978	1.08	1.02	1.01	0.987	1.01	1.05	0.941	1.07	1.04
COCC(=O)N(c1c(C)cccc1C)C(C)C(=O)OC (stereo not given)	0.923	1.06	1.01	1	0.995	1.02	1.03	0.907	0.994	1.05
CC1COC(Cn2cncn2)(c2ccc(Oc3ccc(Cl)cc3)cc2Cl)O1 (stereo not given)	1.04	1.06	0.99	1.06	1.01	1.03	1.08	0.952	1.01	1.06
O=[N+]([O-])c1cc(C(F)(F)F)c(Cl)c([N+](=O)[O-])c1Nc1ncc(C(F)(F)F)cc1Cl	0.66 (active)	0.775	0.795 (active)	0.00358 (active)	0.498 (active)	0.595 (active)	0.258 (active)	0.109 (active)	0.004 (active)	0.0215 (active)
COc1ccc(C(=CC(=O)N2CCOCC2)c2ccc(Cl)cc2)cc1OC (mixture of isomers)	0.994	1.09	0.999	1.03	1.01	0.972	0.951	1.02	0.978	1.12
CNC(=O)Oc1cccc(/N=C/N(C)C)c1	0.966	1.04	0.989	1.1	0.942	1.07	1.17	0.99	0.97	1.05
CC(C)NC(=O)N1CC(=O)N(c2cc(Cl)cc(Cl)c2)C1=O	0.949	0.913	0.94	0.906	0.923	0.954	0.864	1.03	0.982	0.971
CS(=O)(=O)c1cc(C(F)(F)F)ccc1C(=O)c1cnoc1C1CC1	1	0.985	1.02	1.01	1.02	0.96	0.911	1.11	1.06	1.11
O=C1C2CC=CCC2C(=O)N1SC(Cl)(Cl)Cl (stereo not given)	0.598 (active)	0.601 (active)	0.983	0.941	0.796 (active)	0.954	0.879	0.519 (active)	0.813 (active)	0.398 (active)
COC(=O)NC(=S)Nc1ccccc1NC(=S)NC(=O)OC	0.975	1.04	0.969	0.99	0.95	1.06	1.14	0.959	0.987	1.01
CC[C@H]1CCC[C@H](O[C@H]2CC[C@H](N(C)C)[C@@H](C)O2)[C@@H](C)C(=O)C2=C[C@@H]3[C@@H](C=C(C)[C@@H]4C[C@@H](O[C@@H]5O[C@@H](C)[C@H](OC)[C@@H](OC)[C@H]5OC)C[C@@H]34)[C@@H]2CC(=O)O1.CC[C@H]1CCC[C@H](O[C@H]2CC[C@H](N(C)C)[C@@H](C)O2)[C@@H](C)C(=O)C2=C[C@H]3[C@@H]4C[C@H](O[C@@H]5O[C@@H](C)[C@H](OC)[C@@H](OC)[C@H]5OC)C[C@H]4C=C[C@H]3C2CC(=O)O1	0.832	1.14	0.981	1.04	1.05	1.06	1.01	0.89	1.1	1
CC1(C)[C@H](C(=O)O[C@H](C#N)c2cccc(Oc3ccccc3)c2)[C@@H]1C=C(Br)Br	1.01	1.04	1.03	1.03	1.01	1.06	1.14	1.23	1	1.12
CCc1cc(C)cc(CC)c1-c1c(OC(=O)C(C)(C)C)n2n(c1=O)CCOCC2	0.926	1.1	0.992	1.01	0.953	0.951	1.02	0.907	0.972	1.06
COCC(=O)N(c1c(C)cccc1C)[C@H](C)C(=O)OC	0.988	0.997	0.974	1.09	1.03	1.01	1.01	1.13	0.965	1.02
N#Cc1sc2c(=O)c3ccccc3c(=O)c=2sc1C#N	1.03	0.913	0.929	0.887 (active)	1.07	0.962	0.885	1	0.862	1.01
CCOC(=O)OC1=C(c2cc(C)ccc2C)C(=O)N[C@]12CC[C@@H](OC)CC2	1	1.11	0.998	1.02	1.02	0.981	1.09	0.952	0.987	1.04
Cc1ccc(/N=C/N(C)/C=N/c2ccc(C)cc2C)c(C)c1	0.978	1.05	0.973	1.1	0.967	1.01	1.11	1.06	0.946	1.04
COc1cc(C)c(C(=O)c2c(OC)ccc(Br)c2C)c(OC)c1OC	1.01	0.978	1.01	1	1.02	0.991	0.939	0.937	1.02	1.04
COC(=O)Nc1nc2ccccc2[nH]1	1.03	1.05	0.975	1	1.01	1.05	1.08	0.944	0.978	0.732
